Results: PubChem BioAssay AID651965 (National Center for Advancing Translational Sciences (NCATS), 2013)
About 6,400 (1.9%) of roughly 340,000 compounds were called active. Where a call stands in place of a potency, no number is given. Another 4% or so got no clear call; they are omitted. Calls come from the whole dose curve; as a rule, active = well fitted falling curve with a large enough effect; inconclusive = small, poorly fitted or top-dose-only effect; inactive = no such curve, though single readings can be large or run the other way. The full list was thinned out, with actives kept by preference.

Biological target: ATP-dependent Clp protease proteolytic subunit (Bacillus subtilis (strain 168)) (UniProt P80244)
Sequence (P80244 whole entry, looked up): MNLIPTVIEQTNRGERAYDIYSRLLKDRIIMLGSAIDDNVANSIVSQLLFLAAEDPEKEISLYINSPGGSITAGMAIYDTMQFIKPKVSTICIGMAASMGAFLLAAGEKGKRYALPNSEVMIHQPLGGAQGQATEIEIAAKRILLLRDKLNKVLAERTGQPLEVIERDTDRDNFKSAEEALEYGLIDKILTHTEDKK
Assay: qHTS Assay for Activators of ClpP; note: the source files actives as falling curves though it sought activators and does not explain the sign; nearly all actives have a fitted effect of over 65% in size
Conditions: purified B. subtilis ClpP, FRET peptide cleavage, 20 min; series mostly up to 57.5 µM
In short: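 FRET quenching reversal measured ClpP activation: 10 microg/mL B. subtilis ClpP at pH 8 with the FRET-FV decapeptide, read at 430 nm after 320 nm excitation. The 20-min minus 0-min signal was scaled between DMSO/no-enzyme wells and ADEP (5.8 microM final).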
Potency is the fitted concentration of half-maximal effect.

SMILES	Potency
CCCCC(O)C1=C[N+](=O)CC=C1 (centres undefined)	inactive
CSc1ccc(CNC(=O)C2(C)CCCN2C)cc1 (centres undefined)	inactive
CCOc1ccc(CCNC(=O)c2ccc3c(c2)sc2nc(-c4ccc(F)cc4)cn23)cc1OCC	25.1 µM (active)
CN(C(=O)CN1CCN(c2cc(-c3ccc(OCc4ccccc4)cc3)ncn2)CC1)c1ccccc1	inactive
O=C(C(=O)N1CCC(c2ccccc2)CC1)c1ccccc1	inactive
O=C1NCC(Nc2ccccc2)C(=O)N1 (centres undefined)	12.6 µM (active)
CNc1cncc(-c2cccc(C(=O)N3CCOCC3)c2)n1	inactive
Cc1nc2ccc(NC(=O)N3CCC(c4ccccc4)C3)cc2nc1C (centres undefined)	10 µM (active)
Cc1ccccc1OCC(=O)Nc1ccc(S(=O)(=O)N2CCOCC2)cc1	inactive
CCOC(=O)C(Cc1ccc(N)cc1)N1C(=O)c2ccccc2C1=O (centres undefined)	inactive
COc1ccc(CNC(=O)c2cc3cccc(OC)c3oc2=O)cc1	inactive
Cc1cc(Br)cn2c(Cc3ccsc3)c(-c3ccc(C#N)cc3)nc12	inactive
CC(=O)N1Cc2cc(C(=O)NCc3cccc(F)c3)nc(-c3cccc(C4=CCCCC4)c3)c2[C@H]1CCO	inactive
COc1ccc(C(C#N)=C2C=CC(=NO)c3ccccc32)cc1	inactive
O=C(Cn1c(=O)nc(-c2ccccc2)c2cc(Cl)ccc21)NCc1ccc(Cl)cc1	inactive
CCOC(=O)c1c(NC(=O)c2ccc(S(=O)(=O)N(CC)CC)cc2)sc2c1CCCCC2	inactive
CCN(CC)c1ccc(/C=C/c2c(C)cnc3ccc(C)cc23)cc1	inactive
COc1cccc(CNc2nc(NCc3ccccc3OC)nc3ccsc23)c1	inactive
Cc1cc(=O)[nH]c(SCc2ccc(Cl)cc2)n1	inactive
CC(C)(C)c1cc(C(=O)NCc2cccnc2)ccn1	inactive
N#Cc1cccc(NC(=O)c2cc(C3CCCCN3C(=O)CCc3ccccc3)on2)c1 (centres undefined)	inactive
COc1cc(NC(=O)c2cc(-c3ccc(F)cc3OC(C)C)n[nH]2)cc(OC)c1OC	inactive
COC(=O)Cn1c(=NC(=O)c2cc(OC)c(OC)c(OC)c2)sc2cc(OC)ccc21	2.82 µM (active)
O=C(Cc1ccc(Cl)cc1)Nc1ccc2nn(-c3ccc(Cl)cc3)nc2c1	inactive
NC(=O)Nc1ccc(/C=C/c2ccnc3ccccc23)cc1	inactive

SMILES	Potency
CCOC(=O)C1=CCC(c2ccc(F)cc2)N(S(=O)(=O)c2ccc(C)cc2)C1 (centres undefined)	inactive
CCC(C)(C)NC(=O)/C=C/c1cc(OC)c(OC)c(S(=O)(=O)N2CCc3ccccc32)c1	inactive
CN(C(=O)c1cc2c(=O)n3ccccc3nc2s1)C1CCCCC1	3.16 µM (active)
COc1ccc(Cn2cccc(NC(=O)Nc3ccc(C#N)cc3)c2=O)cc1	12.6 µM (active)
Cc1cc(C)n2c(Nc3c(C)cccc3C)c(CCc3ccccc3)nc2n1	inactive
CN1OC[C@@H]2CN(S(=O)(=O)c3cccc4ccccc34)[C@H](c3ccc(N4CCCCC4)cc3)C[C@@H]21	inactive
CCCCC[C@H](C)N1C[C@@H](COCc2ccccc2)Oc2cc(N3CCC[C@@H]3CO)ccc2S1(=O)=O	inactive
COC(=O)[C@]12CCCCC=C1N(Cc1cccc3ccccc13)C(=O)[C@H](CC(=O)N1CCOCC1)C2	inactive
CCCn1c(=N)c(C(=O)NCc2ccccc2)cc2c(=O)n3cccc(C)c3nc21	inactive
CC(CN1CCOCC1)OC(=O)c1ccc(C(C)(C)C)cc1 (centres undefined)	inactive
Nc1nc2c(ncn2[C@@H]2O[C@H](CNCc3ccc(OCCCN4CCOCC4)cc3)[C@@H](O)[C@H]2O)c(=O)[nH]1	inactive
COc1cccc(/C=N/NC(=O)CNC(=O)c2ccc(S(=O)(=O)N3CCOCC3)cc2)c1OC	31.6 µM (active)
CC(C)(C)C1CCC(=NNC(=O)c2ccc(Br)o2)CC1 (centres undefined)	inactive
COc1ccc(OC)c(C(=O)c2ccc(Cl)cc2)c1	inactive
Cc1nn(Cc2ccccc2)c(Cl)c1C(=O)OC1CCOC1=O (centres undefined)	inactive
CCOC(=O)c1cc(C(C)C)sc1NC(=O)COC(=O)c1nccnc1N	20 µM (active)
O=C(Nc1nnc([C@H]2C[C@H](O)[C@@H](CO)O2)s1)c1cccc(Cl)c1	inactive
COc1ccc(CCCNC(=O)C2Cc3c(-c4cccc(C(N)=O)c4)ccnc3O2)cc1 (centres undefined)	inactive
O=C(CSc1nc2c(cnn2-c2ccc(F)cc2)c(=O)[nH]1)N1CCCCCC1	inactive
COCCNC(=O)c1cc2c(Br)ccc(Br)c2nc1N	inactive
C#CCN(C[C@@H]1[C@@H](OC(=O)NC2CC2)[C@@H](OC(=O)NC2CC2)Cn2c(=O)ccc(=O)n21)S(=O)(=O)c1ccc(C)cc1	inactive
COC(=O)c1c(C)cc(O)c(C)c1O	inactive
Cc1ccc(-c2cnc(NCc3ccc(C(C)C)cc3)n2C)cc1	28.2 µM (active)
COCCCNC(=S)N1CCN(c2nc(-c3cccc(OC)c3)cs2)CC1	inactive
COc1ccc(-c2cc(-c3ccc(F)cc3)nc3c2COc2ccccc2-3)cc1	inactive

SMILES	Potency
COC(=O)Cn1c2ccc(C)cc2c2nc(C)sc21	inactive
O=C(COC(=O)c1ccc(F)cc1)Nc1ccc2c(c1)OCO2	inactive
Cn1c(=O)c2cc(NC(=O)NCCc3cccs3)ccc2n1Cc1cccc(C(F)(F)F)c1	inactive
O=C(Nc1ccccc1)c1ccc(NC(=O)c2cccs2)cc1	inactive
O=C(OCC(=O)N1CCN(C(=O)c2ccco2)CC1)c1cccc(O)c1	inactive
O=[N+]([O-])c1cc(S(=O)(=O)N2CCCC2)ccc1NN=C1CCCC1	inactive
CCC(=O)Nc1c(S(=O)(=O)c2ccccc2)c2nc3ccccc3nc2n1Cc1ccccc1	14.1 µM (active)
CS(=O)c1ccc(/C=C2\C=Cc3ccccc32)cc1 (centres undefined)	inactive
Cc1ccc(-c2ccc(CN3C(C(C)C)C(=O)N(Cc4cn(CCC5OCCO5)nn4)CCS3(=O)=O)cc2)cc1 (centres undefined)	inactive
O=c1[nH]c2ccccc2n1C1CCN(CCOc2ccccc2)CC1	inactive
CC1(C(=O)NCc2ccc(F)c(F)c2)Cc2c(-c3ccc4c(c3)OCO4)ccnc2O1 (centres undefined)	inactive
O=C1Nc2ccccc2-n2nnnc2C1N1CCN(c2cccc(C(F)(F)F)n2)CC1 (centres undefined)	inactive
O=C(Nc1cccc2ccccc12)c1[nH]c(-c2ccccc2)c2c1C(=O)N(C1CC1)C2=O	inactive
COc1ccc(C(C(=O)NCc2ccccc2)n2c(=O)c(-c3ccccc3)nc3ccccc32)cc1 (centres undefined)	28.2 µM (active)
CCOC(=O)c1ccc(Nc2cc3ccccc3c(=O)[nH]2)cc1	inactive
CCOc1ccc2[nH]c(=S)sc2c1	inactive
CCCc1ccc(S(=O)(=O)N2CCN(C(=O)c3cc(C)on3)CC2)cc1	inactive
CN1CCCN(S(=O)(=O)c2ccc3c(c2)OCCO3)CC1	inactive
Fc1cc(F)c2nc(Nc3nc4c(F)cccc4s3)sc2c1	3.55 µM (active)
COC(=O)c1ccc2nc(-c3cccc(Br)c3)c(Cc3ccccc3C(F)(F)F)n2c1	inactive
CN1CCN(S(=O)(=O)c2ccc(N3CCN(c4ccccc4O)CC3)c([N+](=O)[O-])c2)CC1	inactive
O=C(CCC1CCCN(C(=O)Cc2ccc(F)cc2)C1)N1CCN(c2ccccn2)CC1 (centres undefined)	inactive
CCN(CC)C(=O)C1=C(C)N(Cc2ccc(OC)cc2)C(=O)C(CC(=O)NCc2ccco2)C1 (centres undefined)	inactive
COc1ccc(CCNC(=O)CSc2nc(-c3ccc(OC)c(OC)c3)ccc2C#N)cc1	17.8 µM (active)
CCN(Cc1ccncc1)C(=S)Nc1ccccc1C	inactive

SMILES	Potency
COc1nc(-c2ccc(Cl)cc2)ccc1-c1noc(-c2cccs2)n1	14.1 µM (active)
COc1ccc(NC(=O)C2Cc3c(-c4cccc(NC(C)=O)c4)ccnc3O2)cc1OC (centres undefined)	inactive
COCCNc1ncnc2c1nc1n2CCCC1	inactive
CCC(=O)N1CCCC1(C)C(=O)Nc1ccc2c(c1)CCN2C(C)=O (centres undefined)	inactive
CCC(=O)N(CCc1ccccc1)Cc1cc2cc(C)ccc2[nH]c1=O	inactive
O[C@H]1C[C@H](c2ccc(Cl)cc2)N(Cc2cccs2)C[C@@H]1n1cc(C2CC2)nn1	inactive
N#Cc1nc(COc2ccc(Cl)cc2)oc1N1CCCC1	inactive
COC(=O)c1cc(OC)c(OC)cc1NC(=O)C1CCCO1 (centres undefined)	20 µM (active)
Cc1ccc2nc(-c3ccccc3)c(CC3CCCCC3)n2c1	inactive
NC(=O)c1c(Nc2nc3c(F)cccc3s2)sc2c1CCCC2	inactive
CN(CCc1ccccn1)S(=O)(=O)c1ccc2c3c(cccc13)C(=O)N2	25.1 µM (active)
Cc1ccc(F)c(S(=O)(=O)NC(=O)C2(C)CCN2C(=O)c2ccco2)c1 (centres undefined)	inactive
COc1ccc(NC(=O)CN(C)C(=O)c2cc(-c3ccc(C)o3)nc3ccccc23)cc1	25.1 µM (active)
CCN1CCCC1CNC(=O)c1cc2cc(OC)c(OC)cc2[nH]1 (centres undefined)	inactive
Cc1cc(NC(=O)CSc2nc3ccccc3n2CC(C)C)no1	inactive
CC1(C(=O)NCC2CCOCC2)Cc2c(-c3cccc(C(N)=O)c3)ccnc2O1 (centres undefined)	inactive
O=C(Nc1ccc(N2CCOCC2)cc1)c1cccc2c(-c3ccc(F)c(F)c3)coc12	inactive
CCN1C(=O)[C@H]2[C@@H](c3ccc(SC4CCCCC4)c(OC)c3)N[C@@](Cc3ccccc3)(C(=O)OC)[C@H]2C1=O	35.5 µM (active)
CC(=O)Oc1ccc(NC(=O)CCC2CCCCC2)c(C(=O)O)c1	22.4 µM (active)
CC1(C(=O)NS(=O)(=O)C2CC2)CCCN(C(=O)CSc2ccccc2)C1 (centres undefined)	inactive
Cc1ccc(C2CCN(C(=S)Nc3cccc(Cl)c3)C2)cc1 (centres undefined)	inactive
CC1=C(C(=O)Nc2ccccc2)C(c2ccc(C)cc2)n2nc(SCc3ccccc3C)nc2N1 (centres undefined)	inactive
Cc1cccc(C)c1NC(=O)C(c1ccc(C(F)(F)F)cc1)n1c(=O)c(-c2ccco2)nc2ccccc21 (centres undefined)	inactive
COc1ccc(C(C(=O)Nc2c(C)cccc2C)N2CCN(c3ccc(C)cc3)CC2)cc1 (centres undefined)	inactive
